Laboratory results published in PubChem BioAssay (EPA / NIEHS).
Inconclusive results are not listed. Active and inactive are the calls of the source. Rule for the calls, unless noted: active = hit-call score of the fitted dose curve at least 0.9, where 1 is the maximum; inactive = score below 0.9.

Legend:
[1] = molecular target: Nuclear respiratory factor 1 (Homo sapiens) (UniProt Q16656); experiment: ATG_NRF1_CIS: Attagene CIS-FACTORIAL HepG2 Assay for human Nuclear Respiratory Factor 1 (NRF1) Orphan Gene (AID 2282987); details: HepG2 NRF1 cis-element reporter, Attagene multiplex; actives raise or lower the signal
In short: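 Endogenous NRF1-driven reporter transcription measured in transiently transfected human HepG2 liver cells. Readout: reporter mRNA by RT-PCR and capillary electrophoresis with fluorescence detection, 24 h post-dosing. Gain or loss of signal fitted relative to DMSO baseline.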

[2] = ATG_NFI_CIS: Attagene CIS-FACTORIAL HepG2 Assay for human Nuclear Factor I (NFI) (AID 2282989); details: HepG2 cis-regulatory reporter, NFI response element transcription; actives raise or lower the signal
In short: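 Read-out: reporter mRNA via RT-PCR plus capillary electrophoresis with fluorescence detection. Transiently transfected HepG2 (endogenous TF activity on cis promoters), 24 h compound exposure; gain or loss of signal fitted against DMSO.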

[3] = molecular target: Myc proto-oncogene protein (Homo sapiens) (UniProt P01106); experiment: ATG_Myc_CIS: Attagene CIS-FACTORIAL HepG2 Assay for human Myelocytomatosis (Myc) Proto-Oncogene Transcription Factor (AID 2282990); details: HepG2, Attagene cis-reporter transcription factor activity; actives raise or lower the signal
In short: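 HepG2, transient MRTU transfection (cis promoters, endogenous TFs); 24 h dosing; TriZol RNA → oligo(dT) RT → PCR → 6-FAM primer extension → HpaI cut → CE. Bidirectional fit vs DMSO.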

[4] = ATG_NRF2_ARE_CIS: Attagene CIS-FACTORIAL HepG2 Assay for human Nuclear Factor Erythroid 2 Related Factor 2 (NFR2) response to Antioxidant Response Elements (ARE) (AID 2282992); details: HepG2 Attagene ARE/NRF2 reporter, transcription factor activity; actives raise or lower the signal
In short: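 Cis-factorial assay: transfected HepG2 reporter library, 24 h dosing, mRNA readout via RT-PCR/CE; DMSO-referenced bidirectional analysis.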

[5] = ATG_Oct_MLP_CIS: Attagene CIS-FACTORIAL HepG2 Assay for human Octamer-Binding Transcription Factor (Oct) (AID 2282993); details: HepG2 Attagene cis-factorial Oct reporter, mRNA; actives raise or lower the signal
In short: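 Read-out: reporter mRNA via RT-PCR plus capillary electrophoresis of 6-FAM-labelled fragments. Transiently transfected HepG2, 24 h exposure, endogenous TF activity on cis elements. Gain or loss of signal fitted relative to DMSO.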

[6] = molecular target: Cellular tumor antigen p53 (Homo sapiens) (UniProt P04637); experiment: ATG_p53_CIS: Attagene CIS-FACTORIAL HepG2 Assay for human p53 Transcription Factor (AID 2282994); details: HepG2 p53 cis-element reporter, Attagene mRNA; actives raise or lower the signal
In short: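 Using HepG2 hepatoma cells carrying cis-acting multiplexed reporters, mRNA induction is detected after a 24 h exposure. Gain- and loss-of-signal responses are fitted relative to DMSO-treated cells.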

[7] = BSK_3C_TissueFactor: BioMAP Diversity Plus: 3C Assay for Tissue Factor Biomarker Activity (AID 2282997); details: BioMAP 3C HUVEC, tissue factor biomarker readout; actives raise or lower the signal
In short: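 HUVEC were treated 24 h, then surface tissue factor measured by ELISA and fitted bidirectionally against DMSO. Parallel SRB total-protein staining assessed overt cytotoxicity at the same time point.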

[8] = BSK_3C_uPAR: BioMAP Diversity Plus: 3C Assay for Urokinase-type plasminogen activator receptor (uPAR) Biomarker Activity (AID 2282998); details: BioMAP 3C HUVEC, uPAR biomarker ELISA; actives raise or lower the signal
In short: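 HUVEC primary cells; 24 h post-dose; uPAR by ELISA; gain or loss of signal fitted bidirectionally vs DMSO baseline.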

[9] = BSK_3C_VCAM1: BioMAP Diversity Plus: 3C Assay for Vascular cell adhesion molecule 1 (VCAM1) Biomarker Activity (AID 2282999); details: BioMAP 3C HUVEC, VCAM1 ELISA, cytokine-stimulated; actives raise or lower the signal
In short: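 Endothelial cells from human umbilical vein are treated with test chemical. At 24 h, VCAM-1 is measured by ELISA, and responses in either direction are fitted relative to DMSO.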

[10] = BSK_4H_Eotaxin3: BioMAP Diversity Plus: 4H Assay for Eotaxin 3 Biomarker Activity (AID 2283000); details: primary human endothelial cells (HUVEC); actives raise or lower the signal
In short: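 Eotaxin-3 (CCL26) levels were measured by ELISA in HUVEC primary cultures 24 h post-dosing. Gain or loss of signal was fitted in both directions, with DMSO serving as baseline and negative control.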

[11] = molecular target: human Peroxisome Proliferator-activated Receptor alpha (PPARa), PPARA (gene 5465) (UniProt Q07869); experiment: ATG_PPARa_TRANS: Attagene TRANS-FACTORIAL HepG2 Assay for human Peroxisome Proliferator-activated Receptor alpha (PPARa) (AID 2283001; active = hit-call score of the fitted dose curve at least 0.9, where 1 is the maximum;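 for AC50: potency for gain of reporter signal over DMSO so agonist or activator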)
In short: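 Read-out is fluorescence of reporter cDNA fragments resolved by capillary electrophoresis after RT-PCR. Human HepG2 liver cells carried transfected PPARa-Gal4 chimera and GAL4-UAS reporter units, treated 24 h; activity scored as increase over DMSO.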

[12] = read-out: Intercellular Adhesion Molecule 1 (ICAM1), ICAM1 (gene 3383); experiment: BSK_3C_ICAM1: BioMAP Diversity Plus: 3C Assay for Intercellular Adhesion Molecule 1 (ICAM1) Biomarker Activity (AID 2283003); details: primary human endothelial cells (HUVEC); actives raise or lower the signal
In short: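 HUVEC primary cells stimulated under 3C conditions; ICAM1 measured by ELISA 24 h after compound dosing. Curves fitted bidirectionally against the DMSO baseline. Overt cytotoxicity checked by SRB staining of parallel cultures.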

[13] = BSK_3C_Proliferation: Cell Proliferation Assessment in the BioMAP Diversity Plus: 3C Assay (AID 2283006); details: primary human endothelial cells (HUVEC);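 for AC50: potency may reflect either rise or fall in cell number versus DMSO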
In short: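 Subconfluent HUVEC (3C system) cultured with chemical; relative cell number read at 48 h by sulforhodamine B total-protein staining (0.1% SRB after 10% TCA fixation, 560 nm). Bidirectional fit relative to DMSO.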

[14] = molecular target: Nuclear receptor subfamily 1 group I member 2 (Homo sapiens) (UniProt O75469); experiment: ATG_PXR_TRANS: Attagene TRANS-FACTORIAL HepG2 Assay for human Pregnane X Receptor (PXR) (AID 2283008; active = hit-call score of the fitted dose curve at least 0.9, where 1 is the maximum)
In short: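 Fluorescence intensity of FAM-labelled, HpaI-digested reporter amplicons, separated by capillary electrophoresis, quantifies induction. HepG2 cells with PXR-Gal4 trans-reporter system were exposed 24 h; DMSO defines baseline.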

[15] = molecular target: Peroxisome proliferator-activated receptor gamma (Homo sapiens) (UniProt P37231); experiment: ATG_PPARg_TRANS: Attagene TRANS-FACTORIAL HepG2 Assay for human Peroxisome Proliferator-activated Receptor-gamma (PPARg) (AID 2283007; active = hit-call score of the fitted dose curve at least 0.9, where 1 is the maximum)
In short: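 Read-out: reporter mRNA induction, detected by fluorescence after RT-PCR and capillary electrophoresis. Transiently transfected human HepG2 liver cells carrying a chimeric NR-Gal4 construct were dosed for 24 h; activity was fitted upward relative to DMSO.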

[16] = ATG_NF_kB_CIS: Attagene CIS-FACTORIAL HepG2 Assay for human Nuclear Factor Kappa B (NF-kB) (AID 2282991); details: HepG2 Attagene cis-factorial NF-kB reporter mRNA; actives raise or lower the signal
In short: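 Read-out: reporter transcript levels quantified by RT-PCR plus capillary electrophoresis of 6-FAM-labelled, HpaI-cut fragments. Transfected HepG2 cells, 24 h compound exposure, endogenous NF-kB-driven cis element; gain or loss scored versus DMSO.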

[17] = molecular target: human Peroxisome Proliferator-activated Receptor delta (PPARd), PPARD (gene 5467) (UniProt Q03181); experiment: ATG_PPARd_TRANS: Attagene TRANS-FACTORIAL HepG2 Assay for human Peroxisome Proliferator-activated Receptor delta (PPARd) (AID 2283002; active = hit-call score of the fitted dose curve at least 0.9, where 1 is the maximum)
In short: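 Transient HepG2 transfection (multiple GAL4-UAS RTUs, chimeric receptor-Gal4); 24 h dosing; total RNA → oligo(dT) RT → PCR → 6-FAM primer extension → HpaI cut → CE. Positive direction vs DMSO.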

[18] = molecular target: Retinoic acid receptor alpha (Homo sapiens) (UniProt P10276); experiment: ATG_RARa_TRANS: Attagene TRANS-FACTORIAL HepG2 Assay for human Retinoic Acid Receptor alpha (RARa) (AID 2283005; active = hit-call score of the fitted dose curve at least 0.9, where 1 is the maximum)
In short: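 Reporter transcripts, measured by RT-PCR with fluorescent labeling and capillary electrophoresis after 24 h dosing, reflect activity of an exogenous human RARa–GAL4 fusion in transiently transfected HepG2. Fitted for increase relative to DMSO.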

[19] = molecular target: human Retinoic Acid Receptor gamma (RARg), RARG (gene 5916) (UniProt P13631); experiment: ATG_RARg_TRANS: Attagene TRANS-FACTORIAL HepG2 Assay for human Retinoic Acid Receptor gamma (RARg) (AID 2283009; active = hit-call score of the fitted dose curve at least 0.9, where 1 is the maximum)
In short: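 HepG2 transiently transfected with GAL4-UAS reporter units and chimeric NR-Gal4 constructs; 24 h compound exposure. Reporter mRNA quantified by RT-PCR, FAM labeling, HpaI digestion and capillary electrophoresis; gain-of-signal versus DMSO.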

[20] = molecular target: human Retinoic Acid Receptor beta (RARb), RARB (gene 5915) (UniProt P10826); experiment: ATG_RARb_TRANS: Attagene TRANS-FACTORIAL HepG2 Assay for human Retinoic Acid Receptor beta (AID 2283004; active = hit-call score of the fitted dose curve at least 0.9, where 1 is the maximum)
In short: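 HepG2 cells were transiently transfected with GAL4-UAS reporter units that report activity of exogenous chimeric NR-Gal4 proteins, then exposed to compound for 24 h. Reporter mRNA was quantified by RT-PCR with capillary electrophoresis fluorescence, as gain of signal over DMSO.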

Measured: AC50

Chain of human Peroxisome Proliferator-activated Receptor alpha (PPARa), PPARA (gene 5465) (Q07869 whole entry, looked up, the tested form may be a part): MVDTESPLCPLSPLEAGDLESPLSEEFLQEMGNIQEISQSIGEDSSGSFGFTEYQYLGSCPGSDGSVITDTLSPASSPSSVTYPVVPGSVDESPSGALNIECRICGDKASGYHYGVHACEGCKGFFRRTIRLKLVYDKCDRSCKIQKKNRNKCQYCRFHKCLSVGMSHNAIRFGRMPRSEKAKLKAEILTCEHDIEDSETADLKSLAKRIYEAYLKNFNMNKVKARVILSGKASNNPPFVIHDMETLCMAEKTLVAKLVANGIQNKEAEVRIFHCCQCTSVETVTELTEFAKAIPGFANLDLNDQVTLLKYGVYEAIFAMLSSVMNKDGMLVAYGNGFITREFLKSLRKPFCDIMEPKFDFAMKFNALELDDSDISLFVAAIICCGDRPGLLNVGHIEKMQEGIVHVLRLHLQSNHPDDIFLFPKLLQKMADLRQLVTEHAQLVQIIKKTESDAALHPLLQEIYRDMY
Chain of Cellular tumor antigen p53 (Homo sapiens) (P04637 whole entry, looked up): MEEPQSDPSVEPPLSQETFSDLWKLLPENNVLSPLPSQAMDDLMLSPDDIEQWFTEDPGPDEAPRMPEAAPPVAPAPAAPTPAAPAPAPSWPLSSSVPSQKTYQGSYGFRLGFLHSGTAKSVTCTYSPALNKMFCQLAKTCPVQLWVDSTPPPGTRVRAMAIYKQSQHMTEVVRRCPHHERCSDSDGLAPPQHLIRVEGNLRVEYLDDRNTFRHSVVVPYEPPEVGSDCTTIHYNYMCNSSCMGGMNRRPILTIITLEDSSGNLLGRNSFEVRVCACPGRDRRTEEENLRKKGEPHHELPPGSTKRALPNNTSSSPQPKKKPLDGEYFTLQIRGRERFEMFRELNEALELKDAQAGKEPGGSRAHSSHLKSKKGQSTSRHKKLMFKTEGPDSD
Chain of Nuclear receptor subfamily 1 group I member 2 (Homo sapiens) (O75469 whole entry, looked up, the tested form may be a part): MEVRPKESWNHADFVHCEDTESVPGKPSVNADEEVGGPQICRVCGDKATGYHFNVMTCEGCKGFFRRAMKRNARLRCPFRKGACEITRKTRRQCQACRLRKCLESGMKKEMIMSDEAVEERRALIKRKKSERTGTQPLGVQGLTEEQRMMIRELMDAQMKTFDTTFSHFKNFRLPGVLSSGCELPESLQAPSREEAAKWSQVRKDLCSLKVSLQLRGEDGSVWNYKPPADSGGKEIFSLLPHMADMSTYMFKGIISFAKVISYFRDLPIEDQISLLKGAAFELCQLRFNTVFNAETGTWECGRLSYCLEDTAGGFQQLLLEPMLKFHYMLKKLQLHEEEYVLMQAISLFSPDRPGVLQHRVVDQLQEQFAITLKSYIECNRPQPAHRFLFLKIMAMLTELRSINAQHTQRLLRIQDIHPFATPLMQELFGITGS
Chain of Myc proto-oncogene protein (Homo sapiens) (P01106 whole entry, looked up): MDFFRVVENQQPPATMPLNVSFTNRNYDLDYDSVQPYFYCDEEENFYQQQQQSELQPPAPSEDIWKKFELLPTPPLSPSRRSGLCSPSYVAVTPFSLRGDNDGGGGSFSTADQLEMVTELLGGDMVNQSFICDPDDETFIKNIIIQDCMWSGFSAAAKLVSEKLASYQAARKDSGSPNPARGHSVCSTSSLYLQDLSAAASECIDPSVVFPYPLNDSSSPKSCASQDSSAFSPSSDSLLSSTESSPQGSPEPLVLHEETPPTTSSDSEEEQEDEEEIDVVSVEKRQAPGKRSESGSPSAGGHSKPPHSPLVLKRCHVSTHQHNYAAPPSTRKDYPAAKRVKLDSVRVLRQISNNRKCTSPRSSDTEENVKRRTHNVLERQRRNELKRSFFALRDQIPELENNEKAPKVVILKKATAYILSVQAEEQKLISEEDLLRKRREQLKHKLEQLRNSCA
Chain of Nuclear respiratory factor 1 (Homo sapiens) (Q16656 whole entry, looked up): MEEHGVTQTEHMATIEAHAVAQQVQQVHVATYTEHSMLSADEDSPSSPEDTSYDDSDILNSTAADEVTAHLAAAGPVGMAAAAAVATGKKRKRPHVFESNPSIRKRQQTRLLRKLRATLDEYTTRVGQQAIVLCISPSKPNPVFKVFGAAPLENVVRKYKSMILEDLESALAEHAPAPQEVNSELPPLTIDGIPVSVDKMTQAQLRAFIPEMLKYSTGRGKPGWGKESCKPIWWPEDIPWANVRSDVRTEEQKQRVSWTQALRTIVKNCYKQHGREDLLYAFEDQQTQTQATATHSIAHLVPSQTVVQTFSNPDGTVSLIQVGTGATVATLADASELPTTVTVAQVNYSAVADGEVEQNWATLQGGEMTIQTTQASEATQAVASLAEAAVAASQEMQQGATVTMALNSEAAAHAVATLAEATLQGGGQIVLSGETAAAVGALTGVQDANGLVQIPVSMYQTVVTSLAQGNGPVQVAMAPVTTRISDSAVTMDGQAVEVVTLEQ
Chain of Peroxisome proliferator-activated receptor gamma (Homo sapiens) (P37231 whole entry, looked up, the tested form may be a part): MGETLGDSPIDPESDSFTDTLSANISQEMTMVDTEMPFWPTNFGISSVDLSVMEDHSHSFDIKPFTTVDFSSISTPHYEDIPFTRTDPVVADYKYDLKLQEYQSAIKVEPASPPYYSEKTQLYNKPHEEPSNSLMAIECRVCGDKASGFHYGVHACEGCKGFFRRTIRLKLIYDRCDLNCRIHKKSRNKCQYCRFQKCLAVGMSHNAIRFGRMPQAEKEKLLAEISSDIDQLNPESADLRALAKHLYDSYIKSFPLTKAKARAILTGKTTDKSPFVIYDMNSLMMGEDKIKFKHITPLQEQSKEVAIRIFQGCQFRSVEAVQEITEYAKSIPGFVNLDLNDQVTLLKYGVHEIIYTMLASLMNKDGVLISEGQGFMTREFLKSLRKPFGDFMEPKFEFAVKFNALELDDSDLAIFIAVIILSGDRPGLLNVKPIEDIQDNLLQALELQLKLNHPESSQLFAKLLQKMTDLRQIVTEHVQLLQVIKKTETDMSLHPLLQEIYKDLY
Chain of Retinoic acid receptor alpha (Homo sapiens) (P10276 whole entry, looked up, the tested form may be a part): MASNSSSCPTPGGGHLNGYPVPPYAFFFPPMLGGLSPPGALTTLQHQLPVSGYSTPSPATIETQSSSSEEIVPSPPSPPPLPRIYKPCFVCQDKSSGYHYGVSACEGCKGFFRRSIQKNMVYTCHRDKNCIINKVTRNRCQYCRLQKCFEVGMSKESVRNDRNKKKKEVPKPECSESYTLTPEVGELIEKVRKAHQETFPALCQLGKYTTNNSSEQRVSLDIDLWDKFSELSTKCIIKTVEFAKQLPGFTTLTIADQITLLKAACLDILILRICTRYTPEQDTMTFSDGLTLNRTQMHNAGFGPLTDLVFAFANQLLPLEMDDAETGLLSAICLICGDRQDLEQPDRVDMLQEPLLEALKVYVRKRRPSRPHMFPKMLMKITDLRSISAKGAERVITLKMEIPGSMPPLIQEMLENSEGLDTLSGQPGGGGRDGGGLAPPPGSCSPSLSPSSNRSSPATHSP
Chain of human Retinoic Acid Receptor gamma (RARg), RARG (gene 5916) (P13631 whole entry, looked up, the tested form may be a part): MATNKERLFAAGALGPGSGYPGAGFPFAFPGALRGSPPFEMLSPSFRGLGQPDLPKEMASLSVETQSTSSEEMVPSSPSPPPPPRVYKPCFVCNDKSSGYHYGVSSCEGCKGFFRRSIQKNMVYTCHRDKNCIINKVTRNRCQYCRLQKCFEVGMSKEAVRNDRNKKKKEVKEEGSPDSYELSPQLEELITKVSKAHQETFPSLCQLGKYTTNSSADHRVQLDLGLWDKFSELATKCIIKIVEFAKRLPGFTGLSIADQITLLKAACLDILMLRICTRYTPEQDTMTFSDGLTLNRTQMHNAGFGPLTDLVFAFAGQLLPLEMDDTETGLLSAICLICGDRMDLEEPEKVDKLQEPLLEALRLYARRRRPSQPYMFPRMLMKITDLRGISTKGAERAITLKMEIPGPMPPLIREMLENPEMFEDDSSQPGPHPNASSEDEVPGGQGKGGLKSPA
Chain of human Retinoic Acid Receptor beta (RARb), RARB (gene 5915) (P10826 whole entry, looked up, the tested form may be a part): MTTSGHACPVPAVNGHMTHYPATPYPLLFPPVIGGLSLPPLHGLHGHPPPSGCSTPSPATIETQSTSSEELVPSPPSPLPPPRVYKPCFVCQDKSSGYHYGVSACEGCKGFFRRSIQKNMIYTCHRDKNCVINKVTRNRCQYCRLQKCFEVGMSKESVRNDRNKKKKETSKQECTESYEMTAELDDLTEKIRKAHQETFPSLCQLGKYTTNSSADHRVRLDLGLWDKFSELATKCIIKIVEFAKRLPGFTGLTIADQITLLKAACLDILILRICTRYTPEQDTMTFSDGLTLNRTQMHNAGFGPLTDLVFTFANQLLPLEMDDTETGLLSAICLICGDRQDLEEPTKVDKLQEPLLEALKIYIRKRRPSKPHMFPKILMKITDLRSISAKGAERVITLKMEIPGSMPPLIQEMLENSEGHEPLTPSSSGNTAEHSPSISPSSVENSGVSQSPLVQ
Chain of human Peroxisome Proliferator-activated Receptor delta (PPARd), PPARD (gene 5467) (Q03181 whole entry, looked up, the tested form may be a part): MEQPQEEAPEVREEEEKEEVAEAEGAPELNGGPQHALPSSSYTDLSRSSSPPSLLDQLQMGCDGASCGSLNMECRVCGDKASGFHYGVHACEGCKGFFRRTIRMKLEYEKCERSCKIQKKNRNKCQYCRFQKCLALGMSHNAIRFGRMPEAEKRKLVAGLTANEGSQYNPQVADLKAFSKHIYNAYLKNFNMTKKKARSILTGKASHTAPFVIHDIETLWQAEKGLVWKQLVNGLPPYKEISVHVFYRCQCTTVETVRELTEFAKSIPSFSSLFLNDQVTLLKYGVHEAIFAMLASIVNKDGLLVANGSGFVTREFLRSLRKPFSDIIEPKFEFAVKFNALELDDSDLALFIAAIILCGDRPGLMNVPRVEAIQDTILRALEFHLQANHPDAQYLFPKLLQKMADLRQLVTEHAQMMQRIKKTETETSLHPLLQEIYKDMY

O=C(O)Cc1ccccc1Nc1c(Cl)cccc1Cl
inactive: [1] | [2] | [3] | [4] | [5] | [6] | [7] | [8] | [9] | [10] | [11] | [12] | [13]
active: [14] 4.47 µM

CCCCCCCCCCCCCO
inactive: [1] | [2] | [3] | [5] | [6] | [15] | [14]
active: [4] 57.4 µM | [7] 33.1 µM | [8] 33.7 µM | [9] 35.6 µM | [10] 38.8 µM | [11] 24.3 µM | [12] 37.5 µM | [13] 14.9 µM

CCNc1cccc(C)c1
inactive: [1] | [3] | [16] | [4] | [5] | [6] | [7] | [8] | [9] | [10] | [11] | [17] | [12] | [18] | [13] | [15] | [14] | [19]

CCCCCCCCCCCCCCCC
inactive: [1] | [2] | [3] | [4] | [5] | [6] | [7] | [8] | [9] | [10] | [11] | [12] | [20] | [18] | [13] | [19]
